Screening results deposited in PubChem by several laboratories.
phage Ecoli inh = E. coli growth loss with phage present | 360,000 compounds, 0.26% hits | growth absorbance | AID 651602 | inhibition, % at 11.9 µM; in the data active means inhibition above about 11%
AddAB inh = less growth of phage-infected E. coli with AddAB; E. coli expressing H. pylori AddAB, absorbance growth; inhibition, % at 11.9 µM; 330,000 compounds, 0.29% hits; AID 435030; in the data active means inhibition above about 12%;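 further: 0% = vehicle wells of infected cells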
E coli growth-1 = bacterial growth inhibition, counter-screen for AddAB inhibitors. E. coli V3065 growth, OD600 absorbance, 18 h. inhibition, % at 11.9 µM. AID 449728. 330,000 compounds, 0.27% hits;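 active means inhibition above the campaign's mean inhibition across all tested compounds plus 3 SD, cut at about 9.9% in these data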;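 further: uninfected addAB+ strain grown without phage in ampicillin broth; 0% = DMSO wells and 100% = ciprofloxacin 0.95 µg/ml wells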
Tat transport = blocks Tat-dependent protein export in E. coli; E. coli MC4100 TorA-mCherry Tat export, fluorescence; inhibition, % at 10 µM; 340,000 compounds, 0.036% hits; AID 488895;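 active means mean replicate inhibition at least 50% and at least half of replicates individually reaching 50%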;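 further: exported cargo escapes ClpAP degradation while cytoplasmic cargo is degraded and loses fluorescence; 0% = median of neutral control wells and 100% = median of NaSCN control wells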
E coli growth-2 = blocks Escherichia coli growth. OD600, 23 h; hits give low values. OD600 absorbance (concentration not given with the values). 330,000 compounds, 0.21% hits. AID 1053175;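 active means OD600 absorbance below the run mean of sample wells minus 3.6 SD, in any replicate, cut at about 0.56 in these data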
Starred values were filed as active, the others as inactive; i = inactive; / = no result given. In the library only some 0.5% were active in any assay of this set; here they are far more common.

SMILES	phage Ecoli inh	AddAB inh	E coli growth-1	Tat transport	E coli growth-2
O=c1[nH]sc2ccccc12	4	/	/	-1	0.066*
COc1ccc(C=NNC(=O)COc2ccccc2-c2ccccc2)cc1	/	/	/	/	0.75
CC(=CC(=O)OCCCCCCCCC(=O)O)CC1OCC(CC2OC2C(C)C(C)O)C(O)C1O (stereo not drawn)	/	/	/	/	0.12*
CC(=O)Nc1ccc(S(=O)(=O)N2CCN(c3cc(C(F)(F)F)ccn3)CC2)cc1	0	-1	-2	3	0.11*
CC(CC1CC(C)(C)OC1=O)=NNc1nc(-c2ccccc2)cs1 (stereo not drawn)	/	/	/	/	0.66
Cc1ccc(NC(=S)NCc2cccnc2)cc1	5	4	4	-4	0.67
CS(=O)(=O)c1ccc(C(O)C(CO)NC(=O)C(Cl)Cl)cc1 (stereo not drawn)	/	/	/	/	0.38*
CCc1ccc2[nH]c3nc(N/N=C/c4ccc(O)cc4O)nnc3c2c1	8	11	11*	-20	/
COc1cccc(C=NNC(=O)C(=O)NN=Cc2cccc(OC)c2O)c1O	/	/	/	/	0.71
CCOc1ccc(N(CC(=O)Nc2ccc(C)cc2)S(=O)(=O)c2c(C)noc2C)cc1	18*	4	0	12	0.76
O=C(NNc1ccc(Cl)cc1)c1sccc1Cl	1	0	2	4	0.5*
Cc1cc(OCCCCn2ccnc2)cc(C)c1Cl	4	0	-1	10	0.5*
COc1ccc(S(=O)(=O)N2CCOC2CNC(=O)C(=O)NCCc2ccccc2)cc1OC (stereo not drawn)	1	-2	-2	-9	0.79
COc1cccc(C=Nn2c(CO)nc3ccccc32)c1OC	/	/	/	/	0.72
C=C1c2c(Cl)ccc(O)c2C(O)=C2C(=O)[C@]3(O)C(O)=C(C(N)=O)C(=O)C(N(C)C)C3C(O)C12 (stereo partly drawn)	/	/	/	/	0.075*
CC(O)c1nc2ccccc2n1CC(=O)Nc1ccc2c(c1)OCCO2 (stereo not drawn)	1	2	0	-9	0.75
CCOC(=O)NN=Cc1ccc([N+](=O)[O-])o1	/	/	/	/	0.45*
C=Cn1cc[n+](CC(=O)c2ccc(-c3ccccc3)cc2)c1	6	11	13*	2	0.68
COCCCNC(=O)CSc1ccsc1[N+](=O)[O-]	6	12	11*	-3	0.69
CSc1nc(N)nc2c1ncn2CC(=O)NCC(c1ccccc1)c1ccccc1	2	1	-2	4	0.7
Clc1ccc2c(c1)c1ccccc1n2CN1CCOCC1	0	-1	1	4	0.52*
CC(=CC(NP(=O)(c1ccccc1)c1ccccc1)c1ccccc1)CO[Si](c1ccccc1)(c1ccccc1)C(C)(C)C (stereo not drawn)	/	/	/	/	0.69
O=C(O)CSc1nnc(-c2ccccc2O)n1Cc1ccccc1	2	-4	0	12	0.71
CCC(=O)N1CCN(c2ccc(NC(=O)c3ccc([N+](=O)[O-])o3)cc2Cl)CC1	6	/	/	-3	0.65
Nc1nc2ccccc2n1Cc1ccc(Cl)c(Cl)c1	-2	3	3	13	0.44*
SMILES	phage Ecoli inh	AddAB inh	E coli growth-1	Tat transport	E coli growth-2
Cc1ccc(Cn2c(N)nc3ccccc32)cc1	4	6	2	-4	/
CNCC(CC1CCCCC1)NCC(CC(C)C)NCCc1cccc(C(F)(F)F)c1 (stereo not drawn)	/	/	/	/	0.068*
O=S(=O)(N=C(c1ccccc1)N1CCOCC1)c1cccs1	/	/	/	/	0.72
Cc1cc(C)c(S(=O)(=O)NN=Cc2ccc([N+](=O)[O-])o2)c(C)c1	/	/	/	/	0.51*
COc1ccc(C(NC(=O)c2cccnc2)c2cc(Cl)c3cccnc3c2O)cc1OC (stereo not drawn)	20*	25*	23*	-6	0.67
COc1ccc(C2CC(=O)C=C(c3ccccc3)C2)cc1OC (stereo not drawn)	/	/	/	/	0.68
CC1(C)CC(=O)C=C(NCCN2CCN(C(=O)Nc3ccccc3)CC2)C1	2	-1	-2	52*	0.64
Cc1nc2ccccc2n1N=Cc1ccc([N+](=O)[O-])o1	/	/	/	/	0.29*
Cc1ccc(C(=O)NN=Cc2ccc([N+](=O)[O-])o2)cn1	/	/	/	/	0.44*
Cc1ccc(C(C[N+](=O)[O-])c2c(-c3ccccc3O)[nH][nH]c2=O)cc1 (stereo not drawn)	5	8	0	-30	0.52*
c1ccc(CNc2nc(NCc3ccccc3)c3ccccc3n2)cc1	/	6	1	-3	0.44*
C=C(C)C1CC=C(C)C(=NNC(=O)COc2ccccc2Cl)C1 (stereo not drawn)	/	/	/	/	0.71
Cc1ccc(NS(=O)(=O)c2ccc(OCC(=O)NCc3ccco3)cc2)cc1	3	10	13*	-2	0.75
COc1ccc(C=NNC(=O)c2[nH]c3ccc(Br)cc3c2-c2ccccc2)cc1	/	/	/	/	0.71
Nc1nc(SCC(=O)Nc2ncc(C(F)(F)F)cc2Cl)n[nH]1	2	9	12*	-10	0.71
CC(=N/N=C1/NC(=O)CC(C(=O)O)S1)c1cccs1 (stereo not drawn)	/	/	/	/	0.74
COc1cc(C=NNc2nc3ccccc3s2)cc([N+](=O)[O-])c1O	/	/	/	/	0.65
C=CCN1C(=O)[C@@H]2Cc3c([nH]c4ccccc34)C(c3ccc(O)cc3)N2C1=S (stereo partly drawn)	/	1	-1	5	0.067*
COC(=O)CN1C(=O)C2C(C=Cc3ccccc3)N3C(=O)CN(Cc4ccc(-c5ccccc5)cc4)C(=O)[C@@]3(C)C2C1=O (stereo partly drawn)	/	/	/	/	0.68
COc1ccc2c(c1)[nH]c1c(=O)n(N=CC3C(C)C=C(C)CC3C)c(=O)[nH]c12 (stereo not drawn)	/	/	/	/	0.7
CCn1cc(C(=O)O)c(=O)c2cc(Br)ccc21	0	0	0	-1	0.56*
COc1ccccc1C=NNC(=O)C(=O)N1CCN(c2ccccc2OC)CC1	/	/	/	/	0.65
CCCCCCn1cc(C(=O)O)c(=O)c2cc(F)c(N3CCN(C(=O)OCC)CC3)cc21	2	2	4	-3	0.68
Fc1ccc(Nc2nc(NCc3ccco3)c3ccccc3n2)cc1	1	1	1	-80	0.36*
CC(C)N1CCc2c(sc(NC(=O)c3ccc(S(=O)(=O)N4CCc5ccccc54)cc3)c2C(N)=O)C1	/	1	-1	62*	0.72
SMILES	phage Ecoli inh	AddAB inh	E coli growth-1	Tat transport	E coli growth-2
CCC(C(=O)NC1C(=O)N2C(C(=O)O)=C(CSc3nnc(C)s3)CSC12)c1ccccc1 (stereo not drawn)	4	0	0	-3	0.63
Cc1ccnc2c1ccc1ccccc12	3	2	2	0	0.6
O=C(NC(=S)NNC(=O)c1ccco1)c1ccccc1	-4	-8	-6	0	0.51*
O=Cc1ccc2ccc3cccnc3c2n1	2	5	5	-13	0.68
COC1C=CO[C@@]2(C)Oc3c(C)c(O)c4c(O)c(c5c(nc6cc(C)ccn65)c4c3C2=O)NC(=O)C(C)=CC=CC(C)C(O)C(C)C(O)C(C)C(OC(C)=O)C1C (stereo partly drawn)	/	/	/	/	0.062*
CCn1cc(S(=O)(=O)c2ccc(C)cc2)c(=O)c2cc(F)c(N3CCN(C)CC3)cc21	1	-2	-1	5	0.69
COc1cc(C=NNC(=O)OC(C)(C)C)ccc1OC(=O)c1ccco1	/	/	/	/	0.66
O=C1C(=O)c2cccnc2-c2ncccc21	101*	/	/	/	/
O=C(COc1ccc([N+](=O)[O-])cc1)Nc1cc(S(=O)(=O)N2CCCCC2)ccc1N1CCCCC1	4	0	-1	64*	0.72
COc1ccc(Nc2cc(C)c3c(O)cccc3n2)cc1	7	3	1	-19	0.55
Nc1nonc1-c1nc2ccccc2n1CC(=O)NN=Cc1ccc(-c2cccc(C(=O)O)c2)o1	/	/	/	/	0.69
